This is part of a sample that, as a whole, favours compounds with a hit. Of some 83,000 tested, about 20% had one in any assay.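 Cell lines were cultured in 96-well plates, exposed to a single compound concentration, and assessed for percent growth 48 hours later.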 Unmarked numbers belong to inactive results. Active and inactive are the calls of the source. The calls were made as follows: active = growth percent below 10; inactive = the rest.
What follows are compounds tested on MDA-MB-468 breast (assay: NCI-60 one-dose screen, 48 h (100 = growth as untreated, 0 = no growth, -100 = all killed)). Settings: 10 µM unless noted.
`CC(C)(CCc1ccccn1)C(=O)CCCc1ccccn1` gave a growth of 107%.
With `O=c1[nH]nc(-c2ccccc2)c2c(-c3ccccc3)onc12` the growth was 1.46% (active).
With `O=C1NC(=O)[C@@H](c2cn3c4c(cccc24)CCC3)[C@@H]1c1c[nH]c2ccccc12` the growth was -0.826% (active).
For `Cc1ccccc1C[P+](c1ccccc1)(c1ccccc1)c1ccccc1`, the growth was -17.6% (active).
`COc1ccccc1-n1c(-c2cc(O)ccc2C)cn2c3c(=O)[nH]c(=O)n(C)c3nc12` gave a growth of 92.3%.
`Cc1ccc(/C=C(/C#N)n2nnc3ncccc32)cc1` gave a growth of 24.4%.
With `CCOC(=O)c1cc2c(n(C)c1=O)-c1cnn(-c3ccc(OC)cc3)c1CC2` the growth was 93.2%.
`NC(=O)c1cc(Cl)ccc1NC(=O)/C=C/c1ccccc1` was tested, and the growth was 30.7%.
`O=S1SC(c2ccccc2)=NN1c1cc(F)cc(F)c1` (configuration not stated) gave a growth of 44.4%.
Work on `CC(C)(C)N1CCC1CN` (configuration not stated) yielded a growth of 97.2%.
With `Cc1ccc(NCCNCC(C)(C)O)c2c(=O)c3ccc(Cl)cc3sc12` the growth was -28.9% (active).
`COc1cccc(-c2ccc3c(c2)NC(=O)/C3=C\c2ccc[nH]2)c1` was tested, and the growth was 3.08% (active).
`Cc1cnc2nc(NN)[nH]n12` showed a growth of 91%.
`COC(=O)C(C)NS(=O)(=O)/N=C1\NC(=O)NC1=C(Cl)Cl` (configuration not stated) gave a growth of 91.4%.
With `COc1ccccc1C(=O)NC(=S)Nc1ccc(-c2nc3ccccc3[nH]2)cc1` the growth was 75.1%.
`CN(C)CCOC(=O)Nc1ccc(Cl)cc1` showed a growth of 104%.
In the case of `CCc1ccc2c(c1)N(CCO)C1=C(C(=O)OC1)C2c1cccc(Cl)c1` (configuration not stated), the growth is reported as 20.1%.

Reference: PubChem BioAssay (NCI)
